# Records with an inconclusive call do not appear. Where a call stands in place of a potency, no number is given. A number with no mark means an inactive call. The source made the active and inactive calls. The call rests on the fitted dose curve; in most records, active means well fitted inhibition curve with a large enough effect; inconclusive means small, poorly fitted or top-dose-only effect; inactive means flat fitted curve, though single readings scatter.
# Assay: qHTS to identify inhibitors of the type 1 interferon - major histocompatibility complex class I in skeletal muscle: primary screen against the NCATS Pharmaceutical Collection (AID 1347407)
# Conditions: human skeletal muscle cells, IFN-b-induced MHC-I HiBiT luminescence, 24 h; series mostly up to 45.9 µM
# In short: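 Luminescence from HiBiT-tagged endogenous HLA-B*08:01 served as the read-out of IFN-beta-induced MHC class I in CRISPR-engineered C25cl48 myoblasts. Cells received 4 ng/ml IFN-beta plus compound (high final 46 uM, […]) for 24 h.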
# Potency means the concentration at half of the fitted maximal effect.
Compound,Potency,"activity change, negative = inhibition"
Cc1c(C)n(Cc2ccccc2)c2ccc(C(=O)OCCN(C)C)cc12,inactive,
COCc1c(C(C)C)nc(C(C)C)c(/C=C/[C@@H](O)C[C@@H](O)CC(=O)O)c1-c1ccc(F)cc1,inactive,
c1ccc(OCc2ccc(CCCN3CCOCC3)cc2)cc1,inactive,
COc1cc(N)c(Cl)cc1C(=O)NC1CCN(CCCOc2ccc(F)cc2)CC1OC (stereo not given),inactive,
CCCCC(CC)CN=C(N)NC(N)=NCCCCCCN=C(N)NC(N)=NCC(CC)CCCC (stereo not given),14.9 µM (active),
Cc1cc(N)c2cc(NC(=O)Nc3ccc4nc(C)cc(N)c4c3)ccc2n1,inactive,
COc1cc(OC)cc(OC)c1,inactive,
CN(C/C=C/c1ccccc1)Cc1cccc2ccccc12,inactive,
CCOC(=O)OC(C)OC1=C(C(=O)Nc2ccccn2)N(C)S(=O)(=O)c2ccccc21 (stereo not given),inactive,
Nc1nc2ncc(CNc3ccc(C(=O)N[C@@H](CCC(=O)O)C(=O)O)cc3)nc2c(=O)[nH]1,inactive,
OC[C@H]1O[C@@H](n2cnc3c(=S)nc[nH]c32)[C@H](O)[C@@H]1O,inactive,
NC[C@H]1O[C@H](O[C@H]2[C@H](O[C@@H]3O[C@H](CO)[C@@H](O)[C@H]3O)C(O)[C@H](N)C[C@@H]2N)[C@H](N)[C@@H](O)[C@@H]1O (stereo not given in full),,-10.7% [at 9.18 µM]
CCCCN1CCCC1C(=O)Nc1c(C)cc(C)cc1C (stereo not given),inactive,
O=C(N/N=C/c1ccccc1O)c1ccncc1,inactive,
NC[C@H]1O[C@H](O[C@H]2[C@H](O)[C@@H](O[C@H]3O[C@H](CO)[C@@H](O)[C@H](N)[C@H]3O)[C@H](N)C[C@@H]2N)[C@H](N)[C@@H](O)[C@@H]1O,inactive,

# Source: PubChem BioAssay (NCATS)
